# KB-V1 MDR tox: KB-V1 MDR subline cytotoxicity; KB-V1 MDR cells viability, CellTiter-Glo, 72 h; Potency, µM (series often up to 46.1 µM), actives largely listed as cytotoxic; 400,000 tested, 3.4% active; also: nearly all actives have a fitted effect of over 60% in size
#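 Readout: CellTiter-Glo luminescence, 10 min after addition. Cells: KB-V1 MDR subline, 72 h at 37 degrees C with compound. Analysis: corrected, normalized data fitted to concentration-effect curves.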
# TDP1 cell noCPT: qHTS for Inhibitors of human tyrosyl-DNA phosphodiesterase 1 (TDP1): qHTS in cells in absence of CPT; AID 686978, 2013; DT40 Tdp1-/- hTDP1 cells, no CPT, ATP luminescence, 48 h; 420,000 tested, 15% active; Potency, µM (top dose mostly 46.2 µM), hits mostly inhibitors; also: nearly all actives have a fitted effect of over 55% in size
#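 Chicken DT40 Tdp1-/- cells complemented with human TDP1, screened without camptothecin (DMSO vehicle only), 400 cells/well. Compounds pin-transferred, cells incubated at 37 °C for at least 48 hr. Growth read as ATP-dependent luminescence (CellTiter-Glo, 30 min at RT).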
# DT40 TDP1 CPT: growth inhibition of DT40 Tdp1-/-;hTDP1 cells with camptothecin (screen for TDP1 inhibitors). chicken DT40 Tdp1-/-;hTDP1 cells + 20 nM CPT, ATP luminescence, 48 h. Potency, µM (top dose mostly 46.2 µM), actives largely listed as inhibitors. 420,000 tested, 12% active. AID 686979; also: nearly all actives have a fitted effect of over 55% in size
#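 Chicken DT40 Tdp1-/- cells complemented with human TDP1, 400 cells/well, exposed to compounds plus 20 nM camptothecin for at least 48 h at 37 C; viability read as ATP content by CellTiter-Glo luminescence.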
# HT1080-NT tox: kills 2HG-producing HT-1080-NT fibrosarcoma cells; HT-1080-NT fibrosarcoma viability, CellTiter-Glo ATP luminescence, 48 h; AID 686970; 360,000 tested, 1.6% active; Potency, µM (highest dose often 46.1 µM), usual class: cytotoxic;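 also: NT is the 2HG producing partner of a matched IDH1 knockdown line; nearly all actives have a fitted effect of over 55% in size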
#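 750 cells/well, RPMI + 5% FBS; 2 h settle, compound pin-transfer, 48 h at 37 degrees C. CellTiter-Glo 10 min RT, luminescence. Normalized to DMSO and media-only wells.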
# KB-3-1 tox: kills parental KB-3-1 adenocarcinoma cells | KB-3-1 viability, CellTiter-Glo ATP luminescence, 72 h | AID 1347075 | 400,000 tested, 1.4% active | Potency, µM (series often up to 46.1 µM), usual class: cytotoxic; also: nearly all actives have a fitted effect of over 60% in size
#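 Cytotoxicity measured as CellTiter-Glo luminescence after 72 h at 37 C. Compound titrations were pinned onto drug-naive KB-3-1 parental adenocarcinoma cells grown in DMEM with 10% FBS, and normalized data fitted to concentration-response curves.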
# HT1080 IDH1KD tx: toxicity to HT-1080 IDH1 knockdown cells (counter line); HT-1080 IDH1 knockdown viability, ATP luminescence, 48 h; 360,000 tested, 2% active; Potency, µM (titrated, usually from 46.1 µM), hits mostly cytotoxic; AID 686971
#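 CellTiter-Glo luminescence after 48 h compound exposure at 37 degrees C of IDH1-knockdown HT-1080 cells in 5% FBS RPMI. %Activity scaled between DMSO wells and cell-free media wells, with curves fitted and assigned curve classes.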
# Numbers stand for hits; 0 = inactive; ? = inconclusive; - = no result shown; ! = not active in a repeat; [ ] = remark or other dose. An excerpt weighted towards active compounds, which were near 19% of everything screened. Calls follow the shape of the dose curve; as a rule, active = well fitted curve in the direction sought with a large enough effect; inconclusive = small, poorly fitted or top-dose-only effect, or another doubt; inactive = no such curve, though single readings can be large; an effect the other way counts as inactive or inconclusive.
SMILES,KB-V1 MDR tox,TDP1 cell noCPT,DT40 TDP1 CPT,HT1080-NT tox,KB-3-1 tox,HT1080 IDH1KD tx
CCCCCN1C(=O)c2ccccc2[C@@]2(C(=O)OCC)Cc3cc(OC)ccc3[C@@H]12,?,4.6µM,7.3µM,15µM,5.8µM,12µM
CC(C)COC(=O)c1ccccc1C(=O)OCC(C)C,0,?,?,0,0,0
COc1ccc(N2C(=O)/C(=C/c3ccc(N(C)C)o3)C(=O)NC2=S)cc1,0,0,0,0,0,0
Cc1c(C(=O)N2CCC3(CC2)OCCO3)oc2ccc(S(=O)(=O)N3CCOCC3)cc12,0,0,0,0,0,0
O=C1N=C2SCCN2C(=O)C1Cc1ccc(Cl)cc1 (stereo unspecified),-,0,?,-,-,-
c1ccc2c3c(ccc2c1)OCC1CONC31 (stereo unspecified),0,0,0,0,0,0
CN1CCN(C(=O)Cc2nc3ccccc3[nH]2)CC1,0,0,0,0,0,0
CC(C)CCOP(=O)(c1ccc(N(C)C)cc1)C(O)c1c(Cl)cccc1Cl (stereo unspecified),0,16µM,?,0,0,0
Cc1cc(C)c(Cn2c3ccccc3c3cnn(CC(=O)NCc4ccc(Cl)cc4)c(=O)c32)c(C)c1,0,23µM,?,-,0,-
Cc1nn(C2CCOC(C)(C)C2)c2c1C(c1ccc(OC(C)C)cc1)SCC(=O)N2 (stereo unspecified),0,?,?,0,0,0
CC(=O)C1=C(O)C2C3c4c[nH]c5cccc(c45)CC3C(C)(C)N2C1=O (stereo unspecified),-,7.3µM,10µM,-,-,-
COC(=O)C1=C(c2ccc(OC)c(OC)c2)C[C@@H]2CC[C@H]1N2C(=O)NCCc1ccccc1,0,?,0,0,0,0
CCN(CC)CCCNC(=O)c1c(O)c2ccccc2n(Cc2ccccc2)c1=O,?,23µM,18µM,0,?,0
Cc1ccc(NP(=O)(Oc2ccccc2F)Oc2ccccc2F)cc1C,?,?,?,0,0,0
Cc1cc(C)c(S(=O)(=O)N2Cc3ccccc3-n3nncc3C2)c(C)c1,?,2.1µM,5.2µM,0,?,0
NC(Cc1ccc(Cl)cc1)c1csc(Nc2ccccn2)n1 (stereo unspecified),0,13µM,14.6µM,23.1µM,0,?
CCCCn1c(O)c(/C=C2/C=CC=N2)c(=O)[nH]c1=O,0,4.1µM,18µM,15µM,0,?
Cc1cccc(OCC(=O)Nc2cc(-c3ccccc3F)nn2-c2ccccc2)c1,0,?,?,-,0,-
Oc1ccc(-[n+]2c(-c3ccccc3)cc(-c3ccccc3)cc2-c2ccccc2)cc1,0,0.651µM,1.16µM,11.6µM,0,20.6µM
ClC(Cl)(Cl)Cl,-,0,0,-,-,-
C[C@@H]1O[C@@H](O[C@H]2C[C@@H](O)[C@]3(CO)[C@H]4[C@H](O)C[C@]5(C)[C@@H](C6COC(=O)C6)CC[C@]5(O)[C@@H]4CC[C@]3(O)C2)[C@H](O)[C@H](O)[C@H]1O (stereo partly specified),1.6µM,?,0,1.8µM,?,0.82µM
CC(C)[C@H]1C(=O)N2CCC[C@H]2[C@]2(O)O[C@](NC(=O)[C@@H]3C[C@@H]4c5cccc6[nH]cc(c56)C[C@H]4N(C)C3)(C(C)C)C(=O)N12,-,19µM,?,-,-,-
CCc1ccc(CNC(=O)c2ccc3c(c2)N=C(C)c2cc(C)ccc2S3)cc1,0,5.8µM,12µM,-,?,-
CCOC(=O)C(O)(c1ccc(N(CC)C(=O)OC)cc1)C(F)(F)F (stereo unspecified),20.6µM,0,0,0,0,0
CCN(CC)CCNC(=O)c1nn(-c2ccc(C)cc2)c(=O)c2c1c1ccccc1n2C,0,21µM,0,0,0,0
SMILES,KB-V1 MDR tox,TDP1 cell noCPT,DT40 TDP1 CPT,HT1080-NT tox,KB-3-1 tox,HT1080 IDH1KD tx
CN(CC#CCN1CCCC1)C(=O)c1cccc(Cl)c1,0,-,-,-,0,-
Cc1ccc(-n2c(O)c(C=Nc3ccc(S(N)(=O)=O)cc3)c(=O)[nH]c2=O)cc1,0,0,0,0,0,0
O=C(c1csnn1)N1CCC2(CC1)CN(Cc1ccncc1)C2,-,0,0,-,-,-
Cc1c(C(=O)c2cccc3ccccc23)c2cccc3c2n1[C@H](CN1CCOCC1)CO3,?,4.6µM!,2.9µM!,15µM,?,9.2µM
COc1cc(CN2CCN(C(=O)Cc3ccccc3)CC2)cc(OC)c1OC,0,0,0,0,0,0
CCC(=O)Nc1ccc(C(=O)OCc2ccccc2Cl)cc1,14.6µM,?,?,0,0,0
CCS(=O)(=O)NC(C)c1nnc2n1-c1ccc(Br)cc1C(c1ccccc1Cl)=NC2 (stereo unspecified),0,0,0,0,0,0
O=C(c1ccccc1F)c1cn(Cc2ccc(F)cc2)c2ccccc12,0,?,16µM,0,0,0
Cc1ccc(/C=C2\C(=O)NC(=S)N(c3ccc(F)cc3)C2=O)s1,?,5.8µM,2.91µM,?,0,?
Cc1ccc(OC(=O)N(C)C[C@@H]2OCc3cnnn3CCCC(=O)N([C@@H](C)CO)C[C@H]2C)cc1,0,0,0,0,0,0
O=S(=O)(c1cccc2ccccc12)N1Cc2ccccc2-n2nncc2C1,?,12µM,23µM,0,0,0
COCCN1C(=NCCCOC(C)C)N[C@@H](c2ccccc2)C(C(=O)OC)=C1C,0,?,?,0,0,0
COC(=O)C1=C(c2ccccc2)C[C@@H]2CC[C@H]1N2C(=O)NCCO,0,0,0,0,0,0
CC(C)(C)c1csc(NC(=O)Nc2ccccc2)n1,0,?,0,?,0,?
CCCCNC(=O)CN1C(=O)CN=C(c2ccccc2)c2ccccc21,?,?,0,0,0,0
COc1ccc(CNC(=O)C2CCN(c3nc(OC)nc(OC)n3)CC2)cc1,0,16µM,?,0,0,0
CCCCC/C=C\C[C@@H](/C=C/C=C\C/C=C\CCCC(=O)O)OO,-,0[0.628 µM],0[0.628 µM],-,-,-
Cc1ccc2c(c1)C1CN(C)CCC1N2 (stereo unspecified),-,?,0,-,-,-
COc1cc(C(=O)NCCSc2c(-c3ccccc3)[nH]c3ccccc23)cc(OC)c1OC,?,8.2µM,8.2µM,-,?,-
Cc1cc(=O)oc2cc3c(cc12)CCCN3,0,0,0,0,0,0
C[C@@H](N)[C@@H](O)c1ccccc1,-,0,0,-,-,-
CS(=O)(=O)N1CCC2(CCCN(Cc3ccncc3)C2)CC1,-,0,0,-,-,-

# From PubChem BioAssay
